# Experimental data from the supplement of paper PMC3334620.
# Whole data set: some 33,000 sequences, median “E-score (-0.5 to 0.5)” near -0.041, cut for the highest 2% near 0.37. What follows is part of a selection rich in the highest values, with near analogues and random picks from the rest.
# Molecular target: T1, Ecm22 (UniProt Q05958)
# T1 sequence: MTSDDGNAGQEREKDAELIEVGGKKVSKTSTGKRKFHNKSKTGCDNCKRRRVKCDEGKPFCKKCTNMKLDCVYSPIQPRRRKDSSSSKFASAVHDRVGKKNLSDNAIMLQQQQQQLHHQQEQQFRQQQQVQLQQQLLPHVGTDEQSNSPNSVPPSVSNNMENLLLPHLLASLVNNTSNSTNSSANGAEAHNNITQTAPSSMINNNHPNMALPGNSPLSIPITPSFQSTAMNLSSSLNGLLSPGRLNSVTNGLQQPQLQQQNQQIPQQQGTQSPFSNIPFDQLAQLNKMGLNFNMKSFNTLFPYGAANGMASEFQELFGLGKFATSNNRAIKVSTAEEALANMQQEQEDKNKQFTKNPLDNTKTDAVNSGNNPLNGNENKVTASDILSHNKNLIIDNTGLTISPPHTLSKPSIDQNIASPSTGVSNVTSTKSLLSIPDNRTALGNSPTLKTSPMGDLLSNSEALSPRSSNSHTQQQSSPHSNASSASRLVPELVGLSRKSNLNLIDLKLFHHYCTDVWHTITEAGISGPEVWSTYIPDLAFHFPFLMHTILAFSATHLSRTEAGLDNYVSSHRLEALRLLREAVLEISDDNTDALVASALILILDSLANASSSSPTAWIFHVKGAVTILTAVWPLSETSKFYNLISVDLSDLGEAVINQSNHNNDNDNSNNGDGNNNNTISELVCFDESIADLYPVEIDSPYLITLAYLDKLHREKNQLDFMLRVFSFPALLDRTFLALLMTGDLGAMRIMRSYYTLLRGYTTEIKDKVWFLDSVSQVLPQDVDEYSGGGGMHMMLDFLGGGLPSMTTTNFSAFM
# Test: PBM E-score (8-mer binding enrichment) (E-score (-0.5 to 0.5)); higher = stronger / more preferred TF binding
# Details: protein concentration: 200 nM; construct: GST-full length
# Method in brief: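 For each ungapped eight-base word taken together with its reverse complement, the Universal PBM Analysis Suite assigned an E-score. Binding data came from GST-tagged yeast transcription factors, applied at about 100-200 nM, on universal all-10-mer Agilent arrays made double-stranded by primer extension. Fluorescent anti-GST marked bound protein, and scans were normalised with masliner.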
row,Sequence,PBM E-score
1,AACGGTAA,0.267
2,GACCTGAC,-0.172
3,AACGATAA,0.382
4,TCAAACGA,0.452
5,CTAAGGGA,0.0248
6,AGGCAACT,-0.02
7,AACCGTTA,0.0731
8,ACAGGTCC,-0.142
9,ACGACCGA,0.394
10,CGCGCGGC,0.225
11,GCTACGGA,0.232
12,AGCTAACA,-0.248
13,CCAAGGCA,-0.0888
14,ATGAGATG,-0.227
15,GAATCGTC,0.14
16,CGACGACG,0.127
17,GAAACAAA,-0.0214
18,ATATAGGC,-0.00233
19,AGATACGC,0.196
20,AGTGTACC,-0.059
21,TAACGAGA,0.369
22,CGTACCAA,0.444
23,ACTCACCG,-0.0985
24,CCGACGCA,0.00712
25,CAATACGA,0.403

row,Sequence,PBM E-score
1,CACAGAAC,0.00026
2,CCGCTACG,0.339
3,AACTGCGG,0.0437
4,ATGTACGA,0.477
5,CAGAATCG,0.17
6,ACATTTGA,-0.158
7,GCCTAGCA,-0.213
8,TCGTACAA,0.49
9,GCAAATGA,0.0372
10,AGTAGCGA,0.153
11,CATCGTAC,0.458
12,GGTATTTA,-0.00022
13,GGCGTTAA,-0.0419
14,CCAGGGCA,-0.108
15,ATAAACGC,0.192
16,AACGACGT,0.435
17,TGGACCAA,-0.206
18,AGACTTAT,-0.104
19,GCCTGGCA,-0.318
20,CCGAGCTC,0.219
21,CGATACGC,0.2
22,AGGAGGCA,-0.294
23,AGCTCAAC,-0.0198
24,GCGGCTAA,-0.034
25,ACCGTAGC,0.163

row,Sequence,PBM E-score
1,AATTGCTA,-0.0544
2,CGTATACG,0.489
3,GTCGCTGA,-0.073
4,CGAAACCA,0.28
5,AATCGTAT,0.427
6,AAGAACGA,0.453
7,CAGGGTGA,-0.192
8,TGTTCTAA,-0.023
9,CCGAGTGA,0.196
10,ACGAACCA,0.391
11,GAGTATAC,0.286
12,CATACAAG,-0.122
13,CGTACCGC,0.47
14,CTTCGGCC,-0.151
15,CGCACGTC,0.00508
16,AAAATACC,0.0602
17,ATACGAGC,0.49
18,AGTCGCTC,0.177
19,ACGAAACT,0.369
20,AATCTCGA,0.0888
21,ACGAGTCT,0.324
22,GTGGCGTA,0.042
23,GCATACAA,0.0278
24,ACTTCACC,0.0335
25,ACCGTTCG,0.229

row,Sequence,PBM E-score
1,AAACGACG,0.465
2,AAATACGC,0.194
3,AAACGAGG,0.476
4,CAGGCGCA,-0.24
5,CGTATACC,0.469
6,AATACCGT,0.197
7,AATCGTCT,0.0505
8,CACCGGAC,0.112
9,AGACGACT,0.065
10,CCTAGGAG,-0.239
11,AGTTTAGA,-0.186
12,CCGCTATC,0.0478
13,CTGACCCA,-0.312
14,AGTTCCGA,0.226
15,ACCCATTC,-0.0208
16,TAGGGAGA,-0.252
17,ATTCTAAC,-0.0713
18,ACACGAGA,0.265
19,ACGAGTTG,0.371
20,CCACGAGG,0.00398
21,ACGAAAGG,0.33
22,GCACGAAA,0.103
23,CCGAACCG,0.12
24,ACGCATAA,0.0983
25,CATAAACC,-0.0464

row,Sequence,PBM E-score
1,CAGGCCTA,-0.218
2,CGCGTACA,0.269
3,GCAAACAA,0.0626
4,CTACGGCC,0.018
5,CAACGACC,0.278
6,GCGAAATA,0.0791
7,CACTCGGA,0.198
8,AGTATATC,0.122
9,CTTTCGTA,0.428
10,GCATAGGC,-0.178
11,CGGCACGA,0.176
12,CTGTCGTA,0.453
13,AGACGAAA,0.194
14,CCGTTTAG,0.433
15,GATACGCC,0.162
16,ATGGGAGG,-0.116
17,ATGCACCA,-0.108
18,TCCGAGAA,0.265
19,CATCGTGA,0.108
20,TATACTGA,0.182
21,AGTCGTAT,0.46
22,CTCGCTCC,0.405
23,TAAACGTA,0.38
24,CGTTACAA,0.0964
25,ACGCGAGA,0.281

row,Sequence,PBM E-score
1,ATACGAAG,0.466
2,ATTGAGGA,-0.0867
3,GAGGTTGA,-0.0744
4,GTGTCGTA,0.445
5,GCACGGAA,-0.094
6,CAGGTACA,-0.23
7,GCTGGGGA,-0.211
8,CAGCTGCA,-0.385
9,TGGCACCA,-0.213
10,CGTACGGC,0.385
11,ACTCGTTG,0.274
12,ATAAGCGA,0.332
13,CGGCTCAC,-0.0852
14,ATACGTAT,0.374
15,GCCTCGGA,0.175
16,CCACGATA,0.0166
17,CGTAAACA,0.385
18,GGTATGGA,-0.15
19,TGTGTCAA,-0.0896
20,ACTCGCAG,0.0817
21,CCACAAGA,-0.185
22,ATCGTAGA,0.272
23,TAGAACCA,0.00176
24,AGCGATTC,0.12
25,ACAGTAAT,-0.0196

row,Sequence,PBM E-score
1,TAGTGGCA,-0.179
2,ATCGTATA,0.488
3,ACTCGTTA,0.348
4,CTAGCGGC,-0.29
5,CGCGGCAC,0.0802
6,TACGACAA,0.455
7,AGTTCTTG,-0.0776
8,ATCAAGGG,-0.149
9,CTCAGTTA,-0.187
10,CTAAGCTC,-0.2
11,CGATTCGC,0.221
12,ACGCTACG,0.382
13,GCCCCCCA,-0.365
14,CGTAGCGC,0.273
15,CATCGTCA,-0.0402
16,CCGTACGG,0.378
17,CCTCCTTA,0.032
18,AGTTGAAC,0.0747
19,ACGTTCGC,0.157
20,AGTTTACA,-0.0418
21,GAAACGGA,0.256
22,GCACGGTA,-0.0289
